In all, about 360,000 compounds went through this assay and about 3,700 (1%) were called active. Rule as the data show it: active = activation above about 30%; inactive = the rest. The sample as a whole holds a higher share of actives than the screen did.
Target: D(1A) dopamine receptor (Homo sapiens) (UniProt P21728)
Assay: Allosteric Agonists of the Human D1 Dopamine Receptor: qHTS; also: 0% is about no effect
Details: HEK293 T-REx D1 cells, calcium flux, agonist mode; at 2 µM; active compounds read high
Text: NIH Chemical Genomics Center [NCGC] NIH Molecular Libraries Probe Centers Network [MLPCN] MLPCN Grant: NS064831-01 Assay Submitter (PI): David Sibley Dopamine receptors (DARs) are involved in the etiology and/or therapy of a number of neuropsychiatric and endocrine disorders. For instance, all receptor-based antiparkinsonian drugs work via stimulating the D1 DAR subtype whereas all FDA-approved antipsychotic agents are antagonists of this receptor. […] There are three different types of allosteric modulators that we are seeking, two of which will stimulate or augment receptor signaling, allosteric agonists and potentiators, while the third, allosteric antagonists, will attenuate receptor signaling. The present primary screening assay measures compound agonism by tracking calcium flux in a […], inducible Hek293 Trex D1 cell line.
Freshly passaged cells are plated in 1536 well black, clear bottom plates at a density of 4000 cells/well in 3 ul of complete media containing 1x tetracycline inducer. After an overnight incubation at […] in 5% CO2, cells are loaded with 2 ul of the no wash Calcium Assay Kit (ABD Bioquest) and incubated at room temperature for 30 to 90 minutes. Agonist read: A 10 cycle (1 second/cycle) baseline measurement is taken and then the FDSS online 1536 pintool delivers 23 nl of compound library (as well as dopamine controls) to the plate. The plate is measured for kinetically at 1 cycle/sec for 180 seconds and is considered to be the agonist portion of the assay (eg, compounds which activate a positive calcium response during this portion are flagged as potential agonists). Following the 180 second read, 1 ul of either an EC20 (positive modulation assay) or EC80 (negative modulation assay) is delivered by an onboard pipette head. Measurements are taken kinetically for an additional 180 seconds.

Chain of D(1A) dopamine receptor (Homo sapiens) (P21728 whole entry, looked up): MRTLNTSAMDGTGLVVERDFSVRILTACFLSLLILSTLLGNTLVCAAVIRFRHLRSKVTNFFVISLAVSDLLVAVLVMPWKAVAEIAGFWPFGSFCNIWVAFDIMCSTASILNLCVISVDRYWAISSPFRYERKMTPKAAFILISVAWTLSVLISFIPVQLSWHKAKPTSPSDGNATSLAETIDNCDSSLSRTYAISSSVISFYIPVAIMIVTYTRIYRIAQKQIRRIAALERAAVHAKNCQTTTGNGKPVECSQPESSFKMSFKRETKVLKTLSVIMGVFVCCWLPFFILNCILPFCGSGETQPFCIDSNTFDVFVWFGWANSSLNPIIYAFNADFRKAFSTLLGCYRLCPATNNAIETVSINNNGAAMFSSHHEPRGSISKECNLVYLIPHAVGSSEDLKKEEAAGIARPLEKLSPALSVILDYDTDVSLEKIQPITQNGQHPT

Row | Compound | activation
1 | N#Cc1nc(Nc2cccc(Cl)c2)nc(NC2CCCC2)n1 | 4.33% (inactive)
2 | COc1ccc(OCC(O)CNCCNc2nccc(C(F)(F)F)n2)cc1 (stereo not given) | 1.81% (inactive)
3 | COc1ccccc1NC(=O)C(=O)c1cc(C)n(-c2ccccc2F)c1C | 1.84% (inactive)
4 | CCc1cccc(C)c1Nc1c(-c2ccc(N(C)C)cc2)nc2ncccn12 | 51.7% (active)
5 | Cc1ccc(NC(=O)c2cn3c4c(ccc(Cl)c4c2=O)OC(C)C3)cc1C (stereo not given) | 2.01% (inactive)
6 | Nc1cc(N2CCCCCC2)c2nonc2c1[N+](=O)[O-] | 34.1% (active)
7 | CC(C)(C)N(Cc1ccccc1)C(=O)c1ccncc1 | -0.455% (inactive)
8 | CCc1ccc(NC(=O)c2cc(S(=O)(=O)N3CCCC(C)C3)cn2C)cc1 (stereo not given) | 3.74% (inactive)
9 | COC(=O)c1cc(S(=O)(=O)NC2CCN(Cc3ccccc3)CC2)cn1C | 6.94% (inactive)
10 | COc1cc(C(=O)NCC(c2ccc(Cl)cc2)N2CCOCC2)cc(OC)c1OC (stereo not given) | -0.448% (inactive)
11 | COCCCNCCOCCOc1ccc(Cl)cc1Br | 13.2% (inactive)
12 | CC(=O)Nc1cc(C(=O)NCc2ccc(F)cc2)ccc1Sc1ccc(F)cc1 | -2.57% (inactive)
13 | Cc1ccc(-c2cc(C(F)(F)F)c(C#N)c(SCC(=O)Nc3ccccc3)n2)cc1 | 76.6% (active)
14 | Cc1ccc(S(=O)(=O)c2c(Nc3cccc(Cl)c3)sc(C(=O)c3ccc4c(c3)OCO4)c2N)cc1 | 61.9% (active)
15 | Cc1nnc(NC(=O)CSc2nc3c([nH]c4ccccc43)c(=O)n2-c2cccc(Cl)c2)s1 | -0.131% (inactive)
16 | CCOC(=O)NN1C(=O)c2ccccc2NC1c1ccccc1O (stereo not given) | 0.398% (inactive)
17 | CCCCCCc1cc2cc(-c3nnc(-c4ccccc4)o3)c(=O)oc2cc1O | 297% (active)
18 | FC(F)(F)c1cc(-c2ccco2)nc(NCc2ccc(Cl)cc2)n1 | 7.88% (inactive)
19 | CCc1nn(CC(=O)N2CCN(c3cccc(C(F)(F)F)c3)CC2)c(=O)c2cc3occc3n12 | -1.81% (inactive)
20 | CC1=CC2=NC(=O)/C(=C/c3coc4ccccc4c3=O)C(=N)N2O1 | 227% (active)
21 | CCC(=O)N1c2ccccc2CC1C(=O)N1CCN(c2cccc(OC)c2)CC1 (stereo not given) | -0.217% (inactive)
22 | COCCNC(=O)c1ccc2c(c1)N(Cc1cccc(Cl)c1)C(=O)c1ccccc1S2(=O)=O | 4.3% (inactive)
23 | COc1cc(/C=C2/SC(=S)N(Cc3ccccc3)C2=O)cc(OC)c1O | 61.8% (active)

Row | Compound | activation
24 | Cc1cccc(NC(=O)c2cc3c(C)nn(-c4ccccc4)c3s2)c1 | 2.46% (inactive)
25 | CCOC(=O)c1oc2ccc(S(=O)(=O)n3nc(-c4ccccc4OC)cc3N)cc2c1C | 4.93% (inactive)
26 | COc1cc(CNCc2cccs2)cc(Br)c1OC | 2.66% (inactive)
27 | COc1ccc(CCNc2nc(-c3ccc(Cl)cc3)cc(C(F)(F)F)n2)cc1OC | 7.69% (inactive)
28 | Cc1ccc(S(=O)(=O)N2[C@@H](c3ccccc3F)C(C(=O)O)=CC[C@H]2c2ccc(Cl)cc2)cc1 | 3.48% (inactive)
29 | O=C(NC1CC(=O)N(c2ccccc2)C1)c1ccco1 (stereo not given) | 2.23% (inactive)
30 | O=S(=O)(NCC(c1ccco1)N1CCOCC1)c1cc(F)ccc1F (stereo not given) | -2.87% (inactive)
31 | COC(=O)CC1=NN(c2ccccc2)C(=O)C1 | 31.5% (active)
32 | COc1cccc(C(=O)Nc2ccc(-c3cc(C(F)(F)F)nn3-c3ccccc3)cc2)c1 | 2.16% (inactive)
33 | CCc1c(C)sc(NC(=O)c2ccc(Br)o2)c1C(=O)OC | 32.9% (active)
34 | Cc1oc(-c2ccccc2F)nc1CN1CCC(C(=O)NCCc2ccc(Cl)cc2)CC1 | 34.8% (active)
35 | N#Cc1nc(Nc2cc(F)cc(Cl)c2)nc(NC2CCCC2)n1 | 11.1% (inactive)
36 | CCOC(=O)c1cc2c(=O)n3ccccc3nc2n(CC2CCCO2)c1=NC(=O)c1ccc(C(C)(C)C)cc1 (stereo not given) | 2.73% (inactive)
37 | O=C(NCc1nnc(C(=O)Nc2ccc(C(F)(F)F)cc2Cl)o1)c1ccccc1 | -0.686% (inactive)
38 | Cc1nc(SCCOc2ccc(Cl)cc2)[nH]c(=O)c1Cc1ccccc1 | -1.18% (inactive)
39 | COC(=O)c1cc(C(=O)CSc2nc(C)cc(C)n2)ccc1O | 257% (active)
40 | Cc1cccc(-n2cc(CN3CCN(C(=O)c4ncn[nH]4)CC3)c(-c3cccc(F)c3)n2)c1 | 1.07% (inactive)
41 | Cn1c(COc2ccccc2C(C)(C)C)nc2ccccc21 | 19.9% (inactive)
42 | O=C(CCc1ccccc1)Nc1ccc(NC(=O)C2CC2)nc1 | 5.75% (inactive)
43 | COc1cc(NC(=O)c2cc([N+](=O)[O-])ccc2Br)ccc1NC(=O)c1ccco1 | 0.47% (inactive)
44 | COC(=O)C[n+]1cccc2ccccc21 | 87.9% (active)
45 | CCN(CC)c1nn2c(=O)c(C(=O)NCCc3ccccc3)cnc2s1 | -0.903% (inactive)
46 | COc1cc(OC)cc(C(=O)Nc2cc3nn(-c4ccccc4)nc3cc2Cl)c1 | 0.0669% (inactive)

Row | Compound | activation
47 | C=CCn1c(=N)n(CC(O)COc2ccc(OC)cc2)c2ccccc21 (stereo not given) | 40.4% (active)
48 | Cc1ccc(C)c(NC(=O)C2CCCN(S(=O)(=O)c3cn(C)cn3)C2)c1 (stereo not given) | -0.383% (inactive)
49 | COc1ccc(NC(=O)CSC2=Nc3ccccc3C3=NC(CC(=O)NCc4ccccc4OC)C(=O)N23)cc1Cl (stereo not given) | 4.46% (inactive)
50 | CCCN1CCN(CCCNC(=O)c2ccc3nc(Cc4ccccc4)oc3c2)CC1 | 4.88% (inactive)
51 | CC(C)c1ccccc1OCC(O)CN(CC(O)COc1cccc2ccccc12)C(C)C (stereo not given) | 6.15% (inactive)
52 | O=C(c1cccs1)c1cn(CCOc2ccc(Cl)cc2)c2ccccc12 | -1.61% (inactive)
53 | Cc1ccccc1-n1c(C)cc(/C=N/NC(=O)c2ccc(CN3CCOCC3)cc2)c1C | 9.59% (inactive)
54 | Cc1cc(C(=O)Nc2cccc(C(F)(F)F)c2)c2c(C)nn(-c3cccc(F)c3)c2n1 | 19.5% (inactive)
55 | COc1ccc(CCNC(=O)CCCn2c(=O)c3ccccc3n(Cc3ccc(C)cc3)c2=O)cc1OC | -2.01% (inactive)
56 | Cc1ccc(S(=O)(=O)N2CCC(C(=O)Nc3cc(C)ccc3C)CC2)cc1 | 1.28% (inactive)
57 | COc1ccccc1OCCC(=O)OCC(=O)NCc1ccccc1 | -0.432% (inactive)
58 | Cc1ccc(Cl)cc1NC(=O)C(C)n1nnc2sc(-c3ccccc3)cc2c1=O (stereo not given) | -0.45% (inactive)
59 | Cn1nnnc1Sc1ncnc2scc(-c3ccccc3[N+](=O)[O-])c12 | 1.58% (inactive)
60 | CSCCC(NC(=O)COc1ccccc1)C(=O)OCC(=O)c1cc2ccccc2o1 (stereo not given) | 5.5% (inactive)
61 | CCC(C(=O)Nc1ccc(C(C)C)cc1)c1ccccc1 (stereo not given) | 75.7% (active)
62 | COc1ccc(C(=O)C2CCCN(Cc3cccn3-c3ccccn3)C2)c(C)c1 (stereo not given) | 34% (active)
63 | O=C(COc1ccccc1)OCc1cc(=O)n2nc(-c3cccs3)sc2n1 | 3.1% (inactive)
64 | O=S(=O)(Nc1cccc2cccnc12)c1cccc2cccnc12 | 23.3% (inactive)
65 | Cc1cc(Br)ccc1NC(=S)NC1CCCC1 | 9.12% (inactive)
66 | CCOc1ccccc1NC(=O)C1=C(C)Nc2ncnn2C1c1ccc(NC(C)=O)cc1 (stereo not given) | 1.04% (inactive)
67 | O=C(COc1ccc(NC(=O)c2ccccc2[N+](=O)[O-])cc1)c1ccc(F)cc1 | 3.67% (inactive)
68 | COc1ccc(C2COC(=O)C2=N)c(NC(=O)c2ccccc2)c1 (stereo not given) | 0.266% (inactive)
69 | COc1ccc(-c2nc3ccc(C(=O)NCc4ccc(C)cc4)cc3nc2-c2ccc(OC)cc2)cc1 | -0.317% (inactive)

Row | Compound | activation
70 | O=S(=O)(NCCc1nnc2ccc(SCc3ccc(Cl)cc3Cl)nn12)c1ccccc1 | 1.47% (inactive)
71 | COc1ccc(-c2noc(CSc3nc4ccc(C)cc4[nH]3)n2)cc1 | 5.23% (inactive)
72 | c1ccc2cc(OCCN3CCCC3)ccc2c1 | 5.59% (inactive)
73 | COc1ccc(OCCCn2cccc2/C=C2/C(=N)N3OC(C)=CC3=NC2=O)cc1 | 1.18% (inactive)
74 | CCc1ccccc1NC(=O)c1sc2nc3c(cc2c1N)CN(Cc1ccccc1)CC3 | 0.298% (inactive)
75 | Cc1cccc(OCC(O)Cn2c(=N)n(CCN3CCOCC3)c3ccccc32)c1 (stereo not given) | 0.333% (inactive)
76 | O=S(=O)(c1ccc2c(c1)OCCCO2)N1CCN(S(=O)(=O)c2c(F)cccc2F)CC1 | 7.42% (inactive)
77 | CC(=O)c1c(C)[nH]c(C(=O)COC(=O)c2cccc(S(=O)(=O)N(C)c3ccccc3)c2)c1C | 31.9% (active)
78 | CC(Oc1ccc(Br)cc1)C(=O)NC1CCCCCC1 (stereo not given) | 1.77% (inactive)
79 | CN(C)CCCNC(=O)/C=C/c1ccc(OCc2c(F)cccc2Cl)cc1 | 20.4% (inactive)
80 | CC1CN(C(=O)CN2C(=O)NC(C)(c3ccccc3)C2=O)CC(C)O1 (stereo not given) | 0.601% (inactive)
81 | Cc1ccc(Cl)cc1N1CCN(C(=O)c2cccc3c(=O)c(C)c(-c4ccccc4)oc23)CC1 | 34.3% (active)
82 | Cc1ccc(Nc2c(-c3ccc(C)cc3)nc3cnccn23)cc1 | 3.9% (inactive)
83 | Cc1ccc(NC(=O)Cc2ccc(NC(=O)N3CCCCc4ccccc43)cc2)cc1 | 4.12% (inactive)
84 | COc1ccc(C(=O)CSc2c(C(C)C)cnc3c2c(=O)n(C)c(=O)n3C)cc1 | 2.45% (inactive)
85 | COc1ccc(NC(=O)Cn2c(=O)cc(C)c3c(C)nn(-c4cccc(Cl)c4C)c32)cc1OC | 0.131% (inactive)
86 | CCOc1ccc(CNCCSc2nnnn2C)cc1 | -0.463% (inactive)
87 | CC(C)Cc1cc(C(=O)Nc2cc(Br)ccc2O)no1 | -1.17% (inactive)
88 | CCN(CC)C(=O)CSc1nc2cc3c(cc2c(=O)n1CCCC(=O)NCc1ccc2c(c1)OCO2)OCO3 | 0.699% (inactive)
89 | N=C(N)SCc1cccc2ccccc12 | 47.6% (active)
90 | CCOC(=O)CNC(=O)c1cc2c(=O)n3cccc(C)c3nc2s1 | -0.0788% (inactive)
